The source of these data is PubChem BioAssay (Tox21).

Inconclusive results are not listed. Active and inactive are the calls of the source. Unless noted, the call rests on the fitted dose curve.

Assay [1] can be described thus: Nuclear factor erythroid 2-related factor 2/antioxidant responsive element (Nrf2/ARE) small molecule agonists: qHTS cell viability counter screen in human keratinocytes (AID 1919968; active means well fitted curve in the direction sought with a large enough effect in the repeat runs; an effect the other way counts as inactive or inconclusive; further: nearly all actives have a fitted effect of over 55% in size; further: potency means the concentration at half of the fitted maximal effect). In outline: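 KeratinoSens cells (HaCaT keratinocytes stably carrying an ARE-luciferase reporter) were seeded at 1,500 cells/well and rested 5 h at 37 C/5% CO2. They were then exposed to compounds in DMSO for 23 h. Viability was read by CellTiter-Fluor fluorescence after 1 h.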

For assay [2], the target named is Gonadotropin-releasing hormone receptor (Homo sapiens) (UniProt P30968). Put plainly: Human gonadotropin-releasing hormone receptor (GnRHR) small molecule agonists, calcium flux assay in GnRHR-HEK293 cells (AID 1920063). Further: nearly all actives have a fitted effect of over 35% in size. In outline: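 HEK293 cells stably expressing human GnRHR were plated 18 h at 37 °C, loaded with calcium dye 1 h at 37 °C, then given compound in agonist mode; fluorescence (Ex/Em 480/540) read kinetically for 3 min at 1 s intervals.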
On the technique in general: A change in cytosolic calcium serves as a functional read-out for many receptors and channels.

Assay [3] has as its target KiSS-1 receptor (Homo sapiens) (UniProt Q969F8). Put plainly: Human kisspeptin (KISS1R) small molecule agonists, calcium flux assay in KISS1R-HEK293 cells (AID 1920064; active means well fitted curve in the direction sought with a large enough effect in the repeat runs; an effect the other way counts as inactive or inconclusive). In outline: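 HEK293 cells stably expressing human KISS1R were plated 18 h at 37 °C, loaded with calcium dye for 1 h at 37 °C, then given compound by pin tool. Fluorescence (Ex/Em 480/540) was read kinetically for 3 min.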

Assay [4] can be described thus: G protein-coupled receptor (GPCR) small molecule agonists, calcium flux assay: HEK293 wild type cell line counter screen (AID 1920065). Summed up:
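Cells were plated and cultured 18 h at 37 C/5% CO2, then loaded with calcium dye for 1 h at 37 C. Compounds in DMSO were pin-transferred in agonist mode, and fluorescence (Ex/Em 480/540) was read kinetically for 3 min at 1 s intervals.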

Assay [5] in a line: p53 small molecule agonists, cell-based qHTS assay with human liver microsomes (AID 1963577). Summed up:
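Fluorescence of the beta-lactamase reporter in p53RE-bla cells, detected with LiveBLAzer substrate (2 h, room temperature, dark), served as the read-out after 16 h compound exposure at 37 C with human liver microsomes and NADPH, each 0.5 mg/mL final.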
Background: qHTS replaces the single test concentration by a dilution series.

A short description of assay [6]: p53 small molecule agonists, cell-based qHTS assay with rat liver microsomes (AID 1963578). Summed up:
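Cells carrying a p53 response element–beta-lactamase reporter were plated and rested 5 h, then dosed with compound in DMSO plus rat liver microsomes and NADPH, each at 0.5 mg/mL final. After 16 h at 37 C, LiveBLAzer substrate was added for 2 h.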

Assay [7] is described as follows: p53 small molecule agonists, cell-based qHTS assay with rat liver microsomes: qHTS cell viability counter screen (AID 1963580). Further: nearly all actives have a fitted effect of over 45% in size. Summed up:
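In HCT-116 cells carrying a p53 response element-bla reporter, compounds were metabolically activated in situ by rat liver microsomes with NADPH over 16 h. Cell ATP content then served as the cytotoxicity measure.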

Assay [8] is described as follows: p53 small molecule agonists, cell-based qHTS assay: qHTS cell viability counter screen (AID 1963581). Further: nearly all actives have a fitted effect of over 45% in size. Summed up:
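p53RE-bla HCT-116 cells were exposed to compounds for 16 h at 37 C; after the beta-lactamase FRET read in the same wells, CellTiter-Glo was added and luminescence (intracellular ATP) read after 30 min at room temperature.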

A short description of assay [9]: p53 small molecule agonists, cell-based qHTS assay (AID 1963582; active means well fitted activation curve with a large enough effect in the signal ratio in the repeat runs, not every such curve was filed as active; the % refers to the signal ratio). Summed up: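 p53RE-bla beta-lactamase reporter cells rested 5 h at 37 C/5% CO2, then received compounds in DMSO by pin transfer and were incubated 16 h at 37 C. LiveBLAzer B/G FRET substrate was loaded for 2 h at room temperature before fluorescence reading.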
Assay [10] deals with 5-hydroxytryptamine receptor 2A (Homo sapiens) (UniProt P28223). Kind of assay: 5-hydroxytryptamine receptor 2A (HTR2A) small molecule antagonists, cell-based qHTS assay (AID 1963586). Further: nearly all actives have a fitted effect of over 45% in size. In outline:
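Antagonist-mode intracellular calcium assay: DOI (4 nM) added after 5 min compound pre-incubation at room temperature to dye-loaded HTR2A-CHO cells. Fluorescence followed for 3 min, sampled every second.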

Assay [11] shares this target. Kind of assay: 5-hydroxytryptamine receptor 2A (HTR2A) small molecule agonists, cell-based qHTS assay (AID 1963587). Further: nearly all actives have a fitted effect of over 30% in size. Summed up:
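HTR2A-CHO cells, plated 18 h at 37 C/5% CO2, dye-loaded 1 h at 37 C; compounds in DMSO added by pin tool (agonist mode). Intracellular calcium flux read as kinetic fluorescence on FDSS over 2 min at 1 s intervals.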

For assay [12], the target named is Muscarinic acetylcholine receptor M1 (Homo sapiens) (UniProt P11229). Put plainly: Cholinergic receptor muscarinic 1 (CHRM1) small molecule antagonists, cell-based qHTS assay (AID 1963588). Further: nearly all actives have a fitted effect of over 40% in size. In outline: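 CHRM1-CHO calcium-flux assay, antagonist mode. Cells were seeded 18 h, dye-loaded 1 h at 37 C and given compound for 5 min at RT, then acetylcholine was added at 50nM. FDSS fluorescence was read 3 min; 15 concentrations, three runs.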

Assay [13] has the same target. Put plainly: Cholinergic receptor muscarinic 1 (CHRM1) small molecule agonists, cell-based qHTS assay (AID 1963589). Further: nearly all actives have a fitted effect of over 35% in size. In outline: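 CHO cells stably expressing human CHRM1, seeded 18 h at 37 C/5% CO2, dye-loaded 1 h at 37 C, then given compound in agonist mode; intracellular calcium fluorescence read kinetically at 1 s intervals. Fifteen concentrations, three independent runs.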

The nature of assay [14]: cAMP Responsive Elements (CRE) small molecule agonists, cell-based qHTS assay (AID 1963590). Summed up:
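CRE-bla HEK 293T cells in DMEM with 10% dialyzed FBS, NEAA, pyruvate and 25 mM HEPES were plated 18 h at 37 C/5% CO2, then exposed to compounds in DMSO for 3 h before LiveBLAzer B/G FRET substrate addition.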

Assay [15] addresses Beta-2 adrenergic receptor (Homo sapiens) (UniProt P07550). Kind of assay: Adrenergic beta2 receptor (ADRB2) small molecule antagonists, cell-based qHTS assay (AID 1963592). Further: series mostly up to about 92 µM; nearly all actives have a fitted effect of over 50% in size. Summed up:
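Cells (CHO, stable ADRB2 overexpression) incubated 18-20hr at 37C; compounds added from DMSO; agonist mix (1nM isoproterenol, 100uM IBMX, 25uM Ro-20-1724) added; 0.5hr RT; d2-cAMP and anti-cAMP-cryptate added; 1hr RT; 665/615 nm read.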

The target in assay [16] is D(2) dopamine receptor (Homo sapiens) (UniProt P14416). Put plainly: Dopamine D2 receptor (DRD2) small molecule agonists, cell-based qHTS assay (AID 1963594). Further: nearly all actives have a fitted effect of over 35% in size. Summed up:
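HEK293 cells stably expressing DRD2 were cultured 24 h at 37 C, then given Ro20-1724 (0.1 mM final) and compounds for 10 min at room temperature. NKH477 (200nM) was then added for 30 min. cAMP was read by HTRF.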

For assay [17] the target is unchanged. Put plainly: Dopamine D2 receptor (DRD2) small molecule antagonists, cell-based qHTS assay (AID 1963595; active means well fitted inhibition curve with a large enough effect in the signal ratio in the repeat runs, with a control signal flat; the % refers to the signal ratio). Summed up:
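Readout: HTRF cAMP, cAMP-d2 competing with cellular cAMP for anti-cAMP cryptate, read after 1 h. Cells: DRD2-HEK293. Conditions: 0.1 mM Ro20-1724, 12 nM quinpirole, 200 nM NKH477, 30 min RT.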

The nature of assay [18]: p53 small molecule agonists, cell-based qHTS assay with human liver microsomes: qHTS cell viability counter screen (AID 1963579). Further: nearly all actives have a fitted effect of over 45% in size. In outline:
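Cytotoxicity counter screen: p53RE-bla, 4,000 cells/well; 5 h settle, 37 C/5% CO2; cpd + HLM 0.5 mg/mL + NADPH 0.5 mg/mL (final); 16 h, 37 C; CellTiter-Glo, 30 min RT, luminescence.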

Assay [19] in a line: cAMP Responsive Elements (CRE) small molecule antagonists, cell-based qHTS assay (AID 1963591; active means well fitted inhibition curve with a large enough effect in the signal ratio in the repeat runs, not every such curve was filed as active; the % refers to the signal ratio). In outline:
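CRE-bla HEK293T cells were plated 18 h at 37 °C/5% CO2, pinned with compound in DMSO, then stimulated with NKH477 at 0.25 uM final for 3 h. LiveBLAzer B/G FRET substrate was added and plates incubated 2 h at room temperature.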

Chain of 5-hydroxytryptamine receptor 2A (Homo sapiens) (P28223 whole entry, looked up): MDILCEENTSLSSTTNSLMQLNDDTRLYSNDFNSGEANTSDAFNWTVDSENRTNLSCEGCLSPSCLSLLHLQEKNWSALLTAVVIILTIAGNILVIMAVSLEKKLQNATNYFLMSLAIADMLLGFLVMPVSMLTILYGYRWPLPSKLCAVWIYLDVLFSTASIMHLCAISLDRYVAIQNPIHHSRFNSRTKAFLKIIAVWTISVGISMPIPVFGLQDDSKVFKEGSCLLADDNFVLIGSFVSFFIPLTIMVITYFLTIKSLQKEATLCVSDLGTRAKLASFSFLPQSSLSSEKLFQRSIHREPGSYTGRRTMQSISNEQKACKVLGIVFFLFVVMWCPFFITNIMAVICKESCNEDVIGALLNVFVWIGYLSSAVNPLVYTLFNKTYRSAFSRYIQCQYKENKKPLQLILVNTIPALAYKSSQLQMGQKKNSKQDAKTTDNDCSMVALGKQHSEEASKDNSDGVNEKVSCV
Chain of Gonadotropin-releasing hormone receptor (Homo sapiens) (P30968 whole entry, looked up): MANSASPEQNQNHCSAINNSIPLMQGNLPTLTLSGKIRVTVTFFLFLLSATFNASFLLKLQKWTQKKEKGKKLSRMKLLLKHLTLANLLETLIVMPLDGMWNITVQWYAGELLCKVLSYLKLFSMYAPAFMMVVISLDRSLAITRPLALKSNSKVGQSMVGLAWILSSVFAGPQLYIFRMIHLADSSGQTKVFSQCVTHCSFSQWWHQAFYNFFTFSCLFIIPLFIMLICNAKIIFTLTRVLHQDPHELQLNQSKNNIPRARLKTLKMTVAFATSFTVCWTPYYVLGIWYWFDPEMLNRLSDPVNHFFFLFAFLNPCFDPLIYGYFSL
Chain of Muscarinic acetylcholine receptor M1 (Homo sapiens) (P11229 whole entry, looked up): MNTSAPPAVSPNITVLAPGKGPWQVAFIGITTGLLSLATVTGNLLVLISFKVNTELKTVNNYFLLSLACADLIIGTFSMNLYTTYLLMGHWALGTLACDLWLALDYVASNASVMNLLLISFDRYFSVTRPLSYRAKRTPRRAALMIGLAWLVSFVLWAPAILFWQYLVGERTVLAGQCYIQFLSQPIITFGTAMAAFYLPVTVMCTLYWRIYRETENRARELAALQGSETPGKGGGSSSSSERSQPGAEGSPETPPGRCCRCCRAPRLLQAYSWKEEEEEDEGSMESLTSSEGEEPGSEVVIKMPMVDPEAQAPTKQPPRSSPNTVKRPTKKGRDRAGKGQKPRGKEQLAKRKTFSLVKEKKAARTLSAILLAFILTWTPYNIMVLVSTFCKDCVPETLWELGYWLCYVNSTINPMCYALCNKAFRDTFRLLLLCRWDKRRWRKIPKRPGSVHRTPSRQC
Chain of Beta-2 adrenergic receptor (Homo sapiens) (P07550 whole entry, looked up): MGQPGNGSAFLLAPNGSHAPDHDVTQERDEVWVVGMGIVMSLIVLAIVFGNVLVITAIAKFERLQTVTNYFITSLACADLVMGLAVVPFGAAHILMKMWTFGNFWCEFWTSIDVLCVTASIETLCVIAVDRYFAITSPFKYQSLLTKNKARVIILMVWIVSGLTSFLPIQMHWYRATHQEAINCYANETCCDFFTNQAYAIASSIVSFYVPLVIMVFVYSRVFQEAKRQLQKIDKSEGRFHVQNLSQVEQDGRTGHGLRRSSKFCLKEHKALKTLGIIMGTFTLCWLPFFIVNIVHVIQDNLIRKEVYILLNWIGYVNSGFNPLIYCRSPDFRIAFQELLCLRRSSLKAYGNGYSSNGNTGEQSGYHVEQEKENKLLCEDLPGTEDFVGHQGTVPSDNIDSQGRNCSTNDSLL
Chain of D(2) dopamine receptor (Homo sapiens) (P14416 whole entry, looked up): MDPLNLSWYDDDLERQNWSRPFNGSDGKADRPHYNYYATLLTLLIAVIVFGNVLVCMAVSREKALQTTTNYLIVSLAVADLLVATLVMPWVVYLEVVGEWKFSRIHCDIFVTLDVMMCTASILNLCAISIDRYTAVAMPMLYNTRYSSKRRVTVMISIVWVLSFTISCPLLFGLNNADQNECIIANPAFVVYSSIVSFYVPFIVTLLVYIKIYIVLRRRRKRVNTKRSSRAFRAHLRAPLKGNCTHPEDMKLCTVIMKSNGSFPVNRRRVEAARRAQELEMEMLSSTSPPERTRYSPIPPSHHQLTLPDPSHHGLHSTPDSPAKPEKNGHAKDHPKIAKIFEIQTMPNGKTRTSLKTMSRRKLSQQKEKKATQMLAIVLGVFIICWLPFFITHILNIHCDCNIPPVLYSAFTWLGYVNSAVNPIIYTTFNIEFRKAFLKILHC
Chain of KiSS-1 receptor (Homo sapiens) (Q969F8 whole entry, looked up): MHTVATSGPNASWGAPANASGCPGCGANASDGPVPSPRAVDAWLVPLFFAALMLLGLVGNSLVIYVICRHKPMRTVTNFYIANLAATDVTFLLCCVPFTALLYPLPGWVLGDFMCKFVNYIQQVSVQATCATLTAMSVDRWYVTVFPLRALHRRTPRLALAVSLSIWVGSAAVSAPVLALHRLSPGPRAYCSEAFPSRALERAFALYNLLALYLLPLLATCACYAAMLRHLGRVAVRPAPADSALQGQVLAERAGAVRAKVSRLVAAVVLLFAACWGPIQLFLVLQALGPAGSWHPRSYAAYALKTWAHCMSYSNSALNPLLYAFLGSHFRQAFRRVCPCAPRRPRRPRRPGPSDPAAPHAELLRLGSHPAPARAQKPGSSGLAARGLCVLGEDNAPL

`CCCCCCCCCCCCC`: the Potency result in assay [1], in [2], in [5], in assay [6], in [7] and in assay [8] was “inactive” each time. Also, the Potency entry in assay [9], in [10], in assay [11], in [12], in assay [13] and in assay [14] was “inactive” throughout. Further, the Potency entry in [15], in assay [16] and in assay [17] was “inactive” throughout. The outcome in assay [3] and in assay [4] was inactive.
In the case of `COc1cc(S(=O)(=O)O)c(C)cc1N=Nc1c(O)ccc2cc(S(=O)(=O)O)ccc12`, the Potency in assay [1] was 24.3 µM (active). Besides, the Potency result in assay [2], in assay [5], in assay [6], in [18], in [8] and in [9] was “inactive” throughout. Moreover, the Potency result in assay [10], in assay [12], in assay [13], in assay [14] and in assay [19] was “inactive” each time. Moreover, the result in assay [3] and in assay [4] was inactive.
Consider `CN(C)CCCCl`, for which the Potency result in [1], in [2], in assay [5], in assay [6], in assay [18] and in assay [7] was “inactive” each time. Besides, the Potency result in assay [8], in assay [10], in assay [11], in assay [12], in [14] and in [19] was “inactive” in each case. Also, the Potency result in [15], in [16] and in [17] was “inactive” each time. In addition, the outcome in assay [3] and in assay [4] was inactive.
Regarding `On1nnc2ccccc21`, the Potency entry in assay [1], in [2], in assay [5], in assay [6], in [18] and in assay [7] was “inactive” throughout. Also, the Potency entry in assay [8], in [10], in [11], in assay [13], in assay [14] and in [19] was “inactive” each time. In addition, the Potency result in assay [15], in assay [16] and in assay [17] was “inactive” in each case. Moreover, the outcome in assay [3] and in [4] was inactive.
For the compound `CCCCCCCCCCCC`, the Potency entry in assay [1], in [2], in assay [5], in assay [6], in assay [7] and in [8] was “inactive” in each case. The Potency entry in [9], in assay [10], in assay [11], in assay [12], in assay [13] and in [14] was “inactive” in each case. Besides, the Potency entry in assay [19], in assay [16] and in assay [17] was “inactive” throughout. In addition, the result in [3] and in assay [4] was inactive.
Regarding `CC1(C)Cc2cccc(N)c2O1`, the Potency result in [1], in [2], in [5], in assay [6], in [18] and in [7] was “inactive” in each case. For the same compound, the Potency entry in [9], in assay [10], in [11], in assay [12], in assay [13] and in [14] was “inactive” throughout. Besides, the Potency result in [19] and in assay [16] was “inactive” each time. Also, the outcome in assay [3] and in assay [4] was inactive.
Turning to `CCCCCCCCN(C)CCCCCCCC`, the Potency result in assay [1], in [2], in [5], in assay [6], in [7] and in assay [8] was “inactive” in each case. Also, the Potency entry in assay [9], in assay [10], in assay [11], in assay [12], in [13] and in assay [14] was “inactive” in each case. For the same compound, the Potency result in assay [19], in assay [15], in assay [16] and in assay [17] was “inactive” each time. Also, the outcome in [3] and in assay [4] was inactive.
As to `CCC(C)c1cc([N+](=O)[O-])cc([N+](=O)[O-])c1OC(=O)OC(C)C` (stereo not given), the Potency in assay [1] was 38.6 µM (active). Also, the Potency entry in [2], in assay [5], in [6], in assay [18], in assay [7] and in [8] was “inactive” each time. The Potency entry in assay [11], in [12], in [13], in assay [16] and in assay [17] was “inactive” each time. Further, the outcome in [3] and in assay [4] was inactive.
